A selection: hits, their analogues and other compounds. The true share with any hit is near 3.3%.
GSIS activator: primary screen for activators of insulin secretion dependent on glucose, INS-1E cells, GLuc reporter luminescence; activation, % at 16.6 µM; AID 743287; INS-1E GLuc reporter insulin secretion, 2-3 h; hit rate 0.61% among 370,000;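 active = lowest replicate activation of at least 40%, so every replicate reaches that level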
CASP6 VEID inh: inhibitors of human caspase-6; P55212; purified caspase-6, Z-VEID-R110 cleavage fluorescence; inhibition, % at 12.5 µM; hit rate 0.53% among 350,000; AID 686996;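 active = mean inhibition across replicates at least about 35%, with every replicate also reaching that limit, limit read from the data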
FGF22 binding: shifts melting point of recombinant human FGF22 | Q9HCT0 | recombinant FGF22 thermal shift, SYPRO orange fluorescence; percent of sucrose octasulfate shift, DMSO zero | activity (Tm shift, normalised), % at 9.99 µM | hit rate 1.5% among 340,000 | AID 651658;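 active = mean Tm shift, scaled 0 neutral to 100 positive control, at about 1.3% or above, every replicate too, limit read from the data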
Target sequence (Q9HCT0 whole entry, looked up): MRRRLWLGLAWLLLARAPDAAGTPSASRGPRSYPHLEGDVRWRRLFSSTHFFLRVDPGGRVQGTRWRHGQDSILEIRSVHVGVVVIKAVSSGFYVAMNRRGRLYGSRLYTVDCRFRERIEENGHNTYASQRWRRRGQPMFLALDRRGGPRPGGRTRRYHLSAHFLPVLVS
SIRT5 block: inhibitors of human sirtuin-5 desuccinylase; Q9NXA8; Purified SirT5, succinyl-peptide AMC, trypsin-coupled fluorescence; inhibition, % at 15 µM; hit rate 1.1% among 330,000; in the data active = inhibition above about 15%
Target sequence (Q9NXA8 whole entry, looked up): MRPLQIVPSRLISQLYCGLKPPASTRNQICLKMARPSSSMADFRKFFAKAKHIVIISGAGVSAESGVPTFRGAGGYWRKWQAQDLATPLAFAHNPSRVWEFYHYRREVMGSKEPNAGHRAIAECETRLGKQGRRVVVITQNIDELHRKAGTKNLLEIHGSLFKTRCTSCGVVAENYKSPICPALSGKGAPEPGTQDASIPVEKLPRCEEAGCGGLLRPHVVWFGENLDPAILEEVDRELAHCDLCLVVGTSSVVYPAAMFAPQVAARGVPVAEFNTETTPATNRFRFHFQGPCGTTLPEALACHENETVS
ERAP1 HTS inh: blocks human ERAP1 aminopeptidase activity; Q9NZ08; recombinant ERAP1, Leu-AMC fluorescence, 60 min; inhibition, % at 10.7 µM; hit rate 0.15% among 340,000; AID 652197;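 active = mean replicate inhibition of at least 30%, or all replicates individually reaching that 30% level; inactive = mean below 30% and not every replicate reaching it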
Hits are given with their value; – = inactive; · = no result given; ! = repeats disagree.

SMILES | GSIS activator | CASP6 VEID inh | FGF22 binding | SIRT5 block | ERAP1 HTS inh
Cc1cc(C)n2cc(CSc3ccc(Br)cc3)nc2n1 | · | – | 43 | – | –
O=C(OCn1ncc(Br)c(Br)c1=O)c1ccccc1Cl | 115.4 | – | · | – | –
C[C@H](CO)N1C[C@H](C)[C@H](CN(C)C(=O)Oc2ccccc2)OCc2cn(nn2)CCCC1=O | – | · | · | · | ·
CCCn1c(=O)c2sccc2n2c(CCCC(=O)NCc3ccco3)nnc12 | – | 58 | – | – | –
Cc1ccc(NC(=O)C(c2ccccc2)N2CCN(CC(=O)N3CCOCC3)CC2)cc1Cl (centres undefined) | – | 47 | – | – | –
CCC(=O)N1CCC1(C)C(=O)Nc1ccc2c(c1)CCN2C(C)=O (centres undefined) | · | 49 | – | · | –
Cc1cc(C)n2nc(SCc3nnc(-c4cccs4)o3)nc2n1 | – | – | 43 | – | –
C[C@@H]1CCCCO[C@H](CN(C)Cc2ccccc2)[C@H](C)CN([C@H](C)CO)C(=O)c2cc(NC(=O)CCC(F)(F)F)ccc2O1 | – | – | – | 19 | –
CC1CCCN(CCCN2C(=O)C3C(C(=O)Nc4ccc(Cl)cc4)C4C=CC3(O4)C2C(=O)NC2CCCCC2)C1 (centres undefined) | – | – | – | – | –
Cc1ccc2nsnc2c1NC(=O)c1ccc([N+](=O)[O-])cc1 | – | – | 43.5 | – | –
CN(Cc1cn(C)nc1-c1ccccc1F)Cc1nccn1C | – | – | – | – | –
Cc1noc(C)c1NC(=O)Nc1ccc2c(c1)C(=O)N([C@@H](C)CO)C[C@H](C)[C@@H](CN(C)Cc1ccc(Cl)c(Cl)c1)OCCCC[C@H](C)O2 | – | – | – | 15 | –
CC(C)[C@H]1CC=CC[C@@H](C)Oc2ccccc2C(=O)N(C)[C@H](Cc2ccccc2)C(=O)N1 (mixture of isomers) | – | · | · | · | ·
Cc1ccc([N+](=O)[O-])cc1NC(=O)C(C)N1CCCCC1 (centres undefined) | – | 40 | – | – | –
c1ccc(-c2nn[nH]n2)cc1 | – | – | – | – | –
N#Cc1c(Nc2ccc(F)cc2)sc(C(=O)c2ccccc2)c1N | – | – | 43 | – | –
C[C@H]1CN([C@@H](C)CO)C(=O)c2ccccc2-c2ccccc2CO[C@H]1CN(C)Cc1ccccc1C(F)(F)F | – | – | – | 17 | –
Cc1cccc(C(C)C)c1NC(=O)COC(=O)Cc1ccsc1 | – | – | – | – | –
COc1cccc(-c2cn(CC[C@@H]3CC[C@H](NC(=O)CC4CC4)[C@@H](CO)O3)nn2)c1 | – | – | – | 30 | –
C[C@@H]1CN([C@@H](C)CO)C(=O)Cc2cc(NC(=O)Nc3cccc4ccccc34)ccc2O[C@H]1CN(C)C(=O)NC1CCCCC1 | – | – | – | – | –
CCOc1ccc(S(=O)(=O)NCCC(=O)NCC2(N3CCCCC3)CCCCC2)cc1 | – | 50 | – | – | –
CCNC(=S)N(CCN(C)C)Cc1cc2cc(OCC)ccc2[nH]c1=O | · | – | 44 | – | –
COc1ccc2c(C)cc(N3CCN(Cc4ccccc4)CC3)nc2c1 | – | · | – | – | 36.9
O=C(C1CCC1)N1[C@@H](CO)[C@@H](c2ccccc2)C12CN(Cc1ccccc1)C2 | – | – | – | – | –
Cc1c(NC(=O)c2ccc(C(C)(C)C)cc2)cccc1[N+](=O)[O-] | – | – | – | – | –
SMILES | GSIS activator | CASP6 VEID inh | FGF22 binding | SIRT5 block | ERAP1 HTS inh
Cc1ccc(F)cc1S(=O)(=O)N[C@@H]1CCN(Cc2cccc3[nH]ccc23)C1 | · | – | – | – | –
C[C@@H]1CN([C@@H](C)CO)C(=O)c2cc(NS(=O)(=O)c3ccc(Cl)cc3)ccc2O[C@H]1CN(C)Cc1ccc(Oc2ccccc2)cc1 | – | – | – | 17 | –
CC(=O)NC1=NC(=O)/C(=C/c2cc(C)n(-c3cccc(C(=O)O)c3)c2C)S1 | – | 67 | 43 | 20 | –
O=C(N[C@H]1CC[C@H](CC(=O)N2CCOCC2)O[C@@H]1CO)c1ccccn1 | – | – | – | – | –
C[C@@H]1CN([C@H](C)CO)C(=O)c2cc(NC(=O)Cc3ccccc3)ccc2O[C@H]1CN(C)C(=O)Nc1ccc2c(c1)OCO2 | – | – | – | – | –
COC(=O)C1=NNC(C(=O)c2ccco2)C1c1ccccc1 (centres undefined) | – | – | – | 22 | –
Cc1noc(C)c1NC(=O)N1C[C@H](O)COC[C@@H]2O[C@@H](CC(=O)N[C@H]3CCN(Cc4ccccc4)C3)CC[C@H]21 | – | · | · | · | ·
C[C@H]1CN([C@@H](C)CO)C(=O)c2cc(NC(=O)Cc3ccccc3)ccc2O[C@@H]1CN(C)Cc1ccc(C(=O)O)cc1 | – | – | – | – | –
Cc1ccc[n+](-c2[nH]c(=O)sc2/C=N/NC(=O)c2ccccc2[O-])c1 | – | 35 | – | – | –
O=C(CSc1nc2ccccc2[nH]1)Nc1cccc(S(=O)(=O)N2CCOCC2)c1 | – | – | 1.8 | – | –
CO[C@@H]1CN(C)C(=O)c2cc(NC(=O)Nc3cccc(F)c3)ccc2OC[C@H](C)N(C(=O)C2CC2)C[C@H]1C | – | · | · | · | ·
COC1=CC(=Cc2c(N)n3nc(CC(=O)N4CCOCC4)sc3nc2=O)C=C(OC)C1=O | – | – | – | – | –
Cc1cc(C)n(-c2nnc(C)n2/N=C/c2ccc(O)cc2)n1 | – | – | – | 17.8 | –
Cc1ccccc1NS(=O)(=O)c1ccc(C(=O)NCC2CCCO2)cc1 (centres undefined) | – | – | – | 19 | –
O=C(N/N=C/c1c[nH]c2ccccc12)c1ccncc1 | – | – | – | – | –
O=C(O)CN1C(=O)C2C3C=CC(C2C1=O)C1C(=O)N(CC(=O)O)C(=O)C31 (centres undefined) | – | – | – | – | –
COc1ccc(NC(=O)Nc2ccc3c(c2)C(=O)N([C@@H](C)CO)C[C@@H](C)[C@H](CN(C)CC2CCCCC2)O3)cc1 | – | – | – | – | –
CCOC(=O)C1=CCN(S(=O)(=O)c2ccc(C)cc2)C1c1ccc(C)cc1 (centres undefined) | – | – | – | – | –
Cc1ccc(S(=O)(=O)Nc2ccc3c(c2)CC(=O)N([C@@H](C)CO)C[C@H](C)[C@H](CN(C)S(=O)(=O)c2ccc(C)cc2)O3)cc1 | – | – | – | – | –
C[C@H]1CN([C@@H](C)CO)C(=O)c2cccc(NC(=O)c3ccncc3)c2O[C@@H]1CN(C)CC1CC1 | – | – | – | – | –
CCOC(=O)/C(=N/Nc1ccc(OC)cc1)Sc1nnc(CCc2ccccc2)n1-c1ccccc1 | – | – | – | 22 | –
CNC[C@@H]1OCCCC[C@H](C)Oc2ccc(NS(=O)(=O)c3ccc(OC)cc3)cc2C(=O)N([C@H](C)CO)C[C@H]1C | – | · | · | · | ·
C[C@H](CO)N1C[C@H](C)[C@H](CN(C)Cc2ccccc2C(F)(F)F)OCc2ccccc2-c2ccccc2C1=O | – | – | – | – | –
CCCCCCCCCCOC(=O)Cn1c(COc2ccccc2C)[n+](C)c2ccccc21 | 139 | – | · | – | 33
Cc1ccc(S(=O)(=O)N(C)C[C@@H]2Oc3cc(C#Cc4ccncc4)ccc3S(=O)(=O)N([C@H](C)CO)C[C@H]2C)cc1 | – | – | – | 16 | –

Screens as filed in PubChem BioAssay.
